Active and inactive are the calls of the source. Unless noted, no rule for the calls is given here.

The text below walks through data of PubChem BioAssay.

Assay [1] is described as follows: HepG2 liver cancer cell viability effects, profiling panel, resazurin fluorescence, 24 h, PK04 Diversity Set (AID 1172). Also: test concentration not given here. The settings on record: higher = more signal. (In general: Alamar Blue is a resazurin reagent that responds to reducing activity.)
Assay [2] in a line: basal S. cerevisiae growth modulation, no modifier, primary screen, OD600, strain BY4716, 24 h, basal condition (AID 1173). Conditions: OD600, 24 h, higher = more signal, called active from +8 up or from −8 down.
Assay [3] in a line: MM1S myeloma cell viability, profiling panel, resazurin fluorescence, basal, 24 h, PK04 Diversity Set (AID 1174). Also: test concentration not given here. The settings on record: higher = more signal, called active from +8 up or from −8 down.
The target in assay [4] is Dihydroorotate dehydrogenase (quinone), mitochondrial (Plasmodium falciparum (isolate 3D7)) (UniProt Q08210). As to the kind of experiment: PfDHODH enzyme inhibitors, primary screen, biochemical, C-terminal His tag, absorbance 600 nm (AID 1175).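 Also: recombinant parasite enzyme with a five histidine tag at its C terminus; test concentration not given here.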 The settings on record: DCIP absorbance 600 nm, higher = more signal, called active from +8 up or from −8 down.
Sequence of Dihydroorotate dehydrogenase (quinone), mitochondrial (Plasmodium falciparum (isolate 3D7)) (Q08210 whole entry, looked up): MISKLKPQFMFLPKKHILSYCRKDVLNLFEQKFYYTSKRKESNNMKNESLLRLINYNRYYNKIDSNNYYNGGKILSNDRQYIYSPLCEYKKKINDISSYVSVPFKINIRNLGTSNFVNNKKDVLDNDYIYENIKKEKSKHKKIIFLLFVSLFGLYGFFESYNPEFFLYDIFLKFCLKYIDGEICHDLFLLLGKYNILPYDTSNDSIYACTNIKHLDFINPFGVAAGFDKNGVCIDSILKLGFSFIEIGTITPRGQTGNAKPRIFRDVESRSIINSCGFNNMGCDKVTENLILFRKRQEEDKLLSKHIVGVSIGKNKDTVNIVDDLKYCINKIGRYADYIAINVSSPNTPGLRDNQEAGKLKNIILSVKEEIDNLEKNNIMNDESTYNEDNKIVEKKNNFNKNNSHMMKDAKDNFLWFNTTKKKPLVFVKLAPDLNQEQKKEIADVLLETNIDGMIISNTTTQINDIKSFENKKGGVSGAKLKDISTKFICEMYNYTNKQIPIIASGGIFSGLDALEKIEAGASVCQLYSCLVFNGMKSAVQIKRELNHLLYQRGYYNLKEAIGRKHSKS
Assay [5] can be described thus: P. aeruginosa biofilm formation inhibitors, primary screen, strain PAO1, LB-PBS medium, absorbance 600 nm (AID 1176). Also: test concentration not given here. The settings on record: P. aeruginosa PAO1 growth/biofilm, A600, 12 h; higher = more signal.
Assay [6] can be described thus: S. cerevisiae RM11-1a growth modifiers, primary screen, strain RM11-1a, OD600, basal, 24 h (AID 1177).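 Also: cultures grown under basal conditions with no added stressor; test concentration not given here.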 The settings on record: OD600, 24 h, higher = more signal, called active from +8 up or from −8 down.
Assay [7] in a line: E. coli acrAB mutant growth effects, primary screen, E. coli filamentation inducers, strain DRC39, OD650, 24 h (AID 1178).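 Also: growth measured as culture turbidity by optical density at 650 nm; test concentration not given here.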 Conditions: higher = more signal, called active from +8 up or from −8 down.
A short description of assay [8]: E. coli acrAB mutant growth effects, primary screen, E. coli filamentation inducers, strain DRC39, OD650, 48 h (AID 1179).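 Also: screen aims at cell division blockers that make cells filament.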 Conditions: E. coli DRC39 delta-acrAB growth, higher = more signal, called active from +8 up or from −8 down.
A short description of assay [9]: RPMI8226 myeloma cell viability, profiling panel, resazurin fluorescence, basal, 24 h, PK04 Diversity Set (AID 1180).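 Also: RPMI8826 multiple myeloma cell line at 5000 cells per well; test concentration not given here.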 Conditions: higher = more signal.
The target in assay [10] is E3 ubiquitin-protein ligase XIAP (Homo sapiens) (UniProt P98170). Nature of the assay: XIAP binders, primary screen, biophysical, small-molecule microarray, fluorescence 635 nm (AID 1181).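 Also: score merges 667 nm emission and signal to noise over triplicate slides.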 Conditions: small-molecule microarray binding, higher = more signal.
Sequence of E3 ubiquitin-protein ligase XIAP (Homo sapiens) (P98170 whole entry, looked up): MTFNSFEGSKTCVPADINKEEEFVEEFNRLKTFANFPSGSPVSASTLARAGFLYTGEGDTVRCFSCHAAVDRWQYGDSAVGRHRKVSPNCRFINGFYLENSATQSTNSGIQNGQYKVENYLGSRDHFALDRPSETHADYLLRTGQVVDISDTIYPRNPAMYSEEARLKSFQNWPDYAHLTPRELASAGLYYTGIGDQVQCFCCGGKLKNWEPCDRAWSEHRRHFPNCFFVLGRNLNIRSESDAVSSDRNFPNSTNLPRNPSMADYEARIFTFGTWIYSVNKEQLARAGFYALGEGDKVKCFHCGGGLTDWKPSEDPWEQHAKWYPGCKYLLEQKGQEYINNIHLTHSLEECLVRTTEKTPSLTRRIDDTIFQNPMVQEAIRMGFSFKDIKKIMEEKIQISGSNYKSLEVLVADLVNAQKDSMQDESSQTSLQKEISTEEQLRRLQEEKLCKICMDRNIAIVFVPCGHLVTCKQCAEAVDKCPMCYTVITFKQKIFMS

Regarding `C[C@@H](c1ccccc1)N1C(=O)[C@H]2[C@H]3[C@H](O)[C@H](O)CC(=NOCc4ccccc4)[C@@H]3CC[C@H]2C1=O`, the z-score in assay [1] was -0.511; in assay [2], -0.123 (inactive); in [3] it was -0.457 (inactive); in assay [5], -0.0819 (inactive); in assay [6] it was -0.183 (inactive); in assay [7], -0.241 (inactive). The z-score was -0.0934 (inactive) in assay [8] and -0.181 in assay [9]. For the same compound, the composite z-score in assay [4] is 0.805 (inactive); in assay [10], -0.185.

With `C#CCCCON=C1[C@H]2CCn3c(=O)n(Cc4cc5c(cc4Cl)OCO5)c(=O)n3[C@H]2[C@H](O)[C@@H]2O[C@H]12`, the z-score in assay [1] is -0.242; in [2] it was 0.606 (inactive); in [3], -0.16 (inactive); in assay [5], -0.106 (inactive); in assay [6] it was 0.432 (inactive); in assay [7], 0.313 (inactive). The figures for the z-score in assay [8] and in [9] were -0.506 (inactive) and 0.0334, respectively. The composite z-score is 0.605 (inactive) in assay [4] and -0.168 in [10].

For `C[C@H]1CC[C@H]2C(=O)O[C@H](CO)CN2[C@@H]1c1ccc(Br)cc1`, the z-score was 0.72 in assay [1]; -8.2 (active) in [2]; 0.678 (inactive) in assay [3]; 0.441 (inactive) in assay [5]; -0.356 (inactive) in [6]; 0.342 (inactive) in assay [7]. Further, the z-score in assay [8] was -0.016 (inactive); in assay [9], -0.817. In addition, the composite z-score is 0.586 (inactive) in [4] and 0.0733 in assay [10].

Regarding `COc1ccc(O[C@H]2C=C[C@@H](c3ccccc3)O[C@@H]2COC(=O)NCc2cccc3ccccc23)cc1`, the z-score in assay [1] was -0.556; in assay [2], 0.476 (inactive); in [3], -0.079 (inactive); in assay [5], 0.79 (inactive); in assay [6] it was 0.846 (inactive); in assay [7] it was -0.424 (inactive). The z-score in [8] was -0.257 (inactive); in assay [9], 0.283. Further, the composite z-score in assay [4] was -0.0459 (inactive); in assay [10], -0.0448.

For `CC(CCC(=O)OC[C@H]1O[C@H](C#Cc2ccccc2)C=C[C@@H]1Oc1ccc(C)cc1)=NO[C@@H](C)c1cc(-c2c(C)cc(C)cc2C)no1`, the z-score in assay [1] was -0.53; in [2] it was 0.0942 (inactive); in assay [3] it was 0.281 (inactive); in assay [5] it was -0.798 (inactive); in assay [6], 0.333 (inactive); in assay [7] it was -0.135 (inactive). For the same compound, the z-score is 0.213 (inactive) in assay [8] and 0.838 in assay [9]. The composite z-score was 1.04 (inactive) in assay [4] and -0.102 in [10].

Consider `CCOC(=O)[C@H](Cc1ccccc1)NC(=O)CCC1CC(OC(=O)NCc2ccc3c(c2)OCO3)CC2(CCCC(COC(=O)NCCOC)O2)O1` (stereo not given in full), for which the z-score in assay [1] is 0.0491; in assay [2], -0.914 (inactive); in assay [3] it was 0.808 (inactive); in assay [5], -0.871 (inactive); in assay [6], 0.0059 (inactive); in assay [7], -0.477 (inactive). In addition, the results for the z-score in [8] and in [9] were 0.525 (inactive) and -0.0023, respectively. In addition, the values for the composite z-score in [4] and in [10] were -2.56 (inactive) and 0.0374, respectively.

`CO[C@@H]1C=CCC(=O)N[C@@H](C)C(=O)OC[C@@H](NS(=O)(=O)c2ccc(C)cc2)[C@H](C)C=CCC(=O)OC[C@H]1C`: the z-score in assay [1] is -0.0689; in [2], -0.872 (inactive); in assay [3], -0.0213 (inactive); in assay [5], -0.212 (inactive); in assay [6] it was -0.876 (inactive); in [7] it was 0.0721 (inactive). The values for the z-score in [8] and in [9] were -0.418 (inactive) and 0.135, respectively. Further, the composite z-score in assay [4] is -0.165 (inactive); in assay [10] it was 0.201.

`COC(=O)[C@H](C)NC(=O)CCC1CC(OC(=O)NCc2cccc3ccccc23)CC2(CCCC(COC(=O)NCCC(C)C)O2)O1` (stereo not given in full): the z-score in assay [1] was 0.817; in assay [2], -0.274 (inactive); in [3], 0.505 (inactive); in [5], -0.0691 (inactive); in assay [6], -0.186 (inactive); in assay [7], 0.443 (inactive). Also, the z-score is 0.594 (inactive) in assay [8] and 0.452 in [9]. Besides, the composite z-score in assay [4] is -1.24 (inactive); in assay [10] it was -0.191.

In the case of `COc1ccc(COC(=O)NN=C2C[C@@H](O)[C@@H](O)[C@@H]3[C@@H]4C(=O)N(Cc5ccccc5)C(=O)[C@@H]4CC[C@@H]23)cc1`, the z-score is 1.13 in assay [1]; 0.18 (inactive) in assay [2]; 0.259 (inactive) in assay [3]; 0.0335 (inactive) in assay [5]; 0.325 (inactive) in assay [6]; 0.918 (inactive) in [7]. Moreover, the z-score in [8] was 0.935 (inactive); in assay [9] it was 1.12. Also, the composite z-score in assay [4] was 0.207 (inactive); in assay [10], -0.102.

For `COc1ccc(COC(=O)NN=C2C[C@@H](O)[C@@H](O)[C@@H]3[C@@H]4C(=O)N([C@@H](C)c5ccccc5)C(=O)[C@@H]4CC[C@H]23)cc1`, the z-score is 0.453 in assay [1]; -0.111 (inactive) in [2]; 0.334 (inactive) in [3]; 0.683 (inactive) in assay [5]; -0.677 (inactive) in assay [6]; -0.267 (inactive) in assay [7]. The z-score in assay [8] was 0.197 (inactive); in assay [9], 0.818. In addition, the values for the composite z-score in assay [4] and in [10] were -0.308 (inactive) and 0.0193, respectively.

In the case of `CO[C@H]1COC(=O)[C@H](CCSC)NC(=O)CC=C[C@@H](C)[C@H](OC)COC(=O)[C@@H](OCc2ccccc2)C=C[C@@H]1C`, the z-score in assay [1] was 0.81; in assay [2], -0.41 (inactive); in [3], -0.059 (inactive); in assay [5], -1.38 (inactive); in assay [6], -0.208 (inactive); in [7], 0.345 (inactive). In addition, the z-score was 0.238 (inactive) in assay [8] and 0.519 in assay [9]. The composite z-score in assay [4] was -0.611 (inactive); in assay [10], -0.0965.

On to `CCOC(=O)[C@H](CC(C)C)NC(=O)CCC1CC(OC(=O)NCc2ccc3c(c2)OCO3)CC2(CCCC(COC(=O)NCCOC)O2)O1` (stereo not given in full), for which the z-score was 1.22 in [1]; -0.383 (inactive) in assay [2]; 0.982 (inactive) in assay [3]; -0.516 (inactive) in [5]; 0.418 (inactive) in assay [6]; 0.214 (inactive) in [7]. The z-score was -1.31 (inactive) in [8] and 0.912 in assay [9]. The results for the composite z-score in assay [4] and in [10] were -0.617 (inactive) and -0.0784, respectively.

On to `C#CCCCON=C1C[C@@H](O)[C@@H](O)[C@@H]2[C@@H]3C(=O)N([C@@H](C)c4ccccc4)C(=O)[C@@H]3CC[C@@H]12`, for which the z-score in assay [1] was -0.121; in [2], 0.858 (inactive); in [3], -0.521 (inactive); in [5], 0.237 (inactive); in [6], 0.604 (inactive); in assay [7] it was -0.612 (inactive). For the same compound, the z-score in [8] is -0.245 (inactive); in [9], -0.245. Besides, the composite z-score in assay [4] was 0.579 (inactive); in assay [10], -0.124.
